KB-3-1 tox = qHTS assay for MDR1-selective chemotherapeutics: Primary screen using the parental adenocarcinoma cell KB-3-1; KB-3-1 viability, CellTiter-Glo ATP luminescence, 72 h; Potency, µM (doses to about 46.1 µM), actives largely listed as cytotoxic; 400,000 compounds, 1.4% hits; AID 1347075, 2019; further: on the % scale 0 is the no-effect control and ±100 the full control effect; nearly all actives have a fitted effect of over 60% in size
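Viability of parental KB-3-1 cells, measured by CellTiter-Glo luminescence, followed a 72 h incubation at 37 °C with pinned compounds in phenol-red-free DMEM containing 10% FBS.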
SW480 rereplic = A quantitative high throughput screen for small molecules that induce DNA re-replication in SW480 colon adenocarcinoma cells; SW480 DNA re-replication, Hoechst DNA content imaging, 48 h; Potency, µM (series often up to 46.1 µM), for inactives: at the highest dose re-replication activation, usual class: activators; 340,000 compounds, 1.8% hits; AID 624297, 2012; further: % of control where 0% means no effect; nearly all actives have a fitted effect of over 55% in size
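Quantitative HTS format with DMSO vehicle controls; 48 hr drug incubation at 37 C, then 40 min Hoechst staining and scanning imager measurement at 405 nm excitation.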
KB-V1 cytotox = qHTS assay for MDR1-selective chemotherapeutics: Primary screen using the drug-selected MDR subline cells KB-V1 | Potency, µM (highest dose often 46.1 µM), actives largely listed as cytotoxic | KB-V1 MDR cells viability, CellTiter-Glo, 72 h | 400,000 compounds, 3.4% hits | AID 1347076, 2019; further: on the % scale 0 is the no-effect control and ±100 the full control effect; nearly all actives have a fitted effect of over 60% in size
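qHTS viability screen in drug-selected KB-V1 MDR cells: 72 h compound treatment at 37 degrees C, ATP luminescence end point.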
MCF10A rereplic = A quantitative high throughput screen for small molecules that induce DNA re-replication in MCF 10a normal breast cells; MCF 10A DNA re-replication, Hoechst nuclear intensity, 48 h; Potency, µM (doses to about 46.1 µM), for the others: at the highest dose activity, positive = re-replication, most hits filed as activators; 350,000 compounds, 2.9% hits; AID 624296, 2012; further: % of control where 0% means no effect; nearly all actives have a fitted effect of over 50% in size
ELG1 repair inh = qHTS screen for small molecules that inhibit ELG1-dependent DNA repair in human embryonic kidney (HEK293T) cells expressing luciferase-tagged ELG1; 330,000 compounds, 2.3% hits; HEK293T ELG1-luciferase reporter, luminescence, 16 h; DNA damage induced by 5-fluorouridine; AID 504467, 2011; Potency, µM (titrated, usually from 46.1 µM), inactives show top-dose activity change, negative = inhibition, actives largely listed as inhibitors; further: on the % scale 0 is the no-effect control and ±100 the full control effect; nearly all actives have a fitted effect of over 55% in size
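Cells (2,000 per well) received 5-fluorouridine plus test compound or DMSO and were incubated 16 hr at 37 °C, 5% CO2. Luciferase activity was read by luminescence 30 min after ONE-Glo addition; signal suppression marked inhibition of damage-induced ELG1 function.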
Starred values were filed as active, the others as inactive; i = inactive; ? = inconclusive; . = no result shown. An excerpt weighted towards active compounds, which were near 8.1% of everything screened. The call rests on the fitted dose curve; in most records, active means well fitted curve in the direction sought with a large enough effect; inconclusive means small, poorly fitted or top-dose-only effect, or another doubt; inactive means no such curve, though single readings can be large; an effect the other way counts as inactive or inconclusive. Potency means the concentration at half of the fitted maximal effect.

SMILES | KB-3-1 tox | SW480 rereplic | KB-V1 cytotox | MCF10A rereplic | ELG1 repair inh
COc1ccc(CCNC(=O)C2CCN(Cc3nc(-c4cccc(Cl)c4)oc3C)CC2)cc1OC | ? | 6.6% | 3.26µM* | 17.8% | ?
O=C(COc1cccnc1[N+](=O)[O-])Nc1cccc(Br)c1 | i | -8.9% | i | 0.9% | ?
CCC1NC(=S)N(C2CCCCC2)C1=O (stereo not given) | i | 0.9% | i | 0.3% | -2.4%
COc1ccc2oc(=O)c(C(=O)N3CCN(c4cc(Cl)ccc4Cl)CC3)cc2c1 | i | . | ? | . | .
Cc1cc(/C([O-])=C(/C(=S)Nc2ccc(F)cc2)[n+]2ccccc2)c(C)n1-c1ccc(F)cc1 | i | 12.7% | 23.1µM* | 18.6% | ?
CCCCCCSc1ccc(-c2nc3cnccn3c2NCCCC)cc1 | i | 20.6µM* | i | ? | -6.7%
COC(=O)c1ccc(C)c(NC(=O)Cc2coc3cc(OC)ccc23)c1 | i | 10.6% | ? | 21.6% | ?
COC(=O)c1ccc(C2c3[nH]c4ccccc4c3C[C@H]3C(=O)N(C)CC(=O)N23)cc1 (stereo not given in full) | i | ? | i | 10.4% | -11.3%
N#C/C(=C\c1c(N2CCCCCC2)nc2ccccn2c1=O)C(=O)NC1CCS(=O)(=O)C1 (stereo not given) | i | -6.2% | i | 1.0% | -26.5%
COc1ccc(S(=O)(=O)N2CCOCC2)cc1NS(=O)(=O)c1ccc(F)c(F)c1 | i | -7.2% | 23.1µM* | -2.6% | -6.9%
COc1cc(NC(=O)c2cccs2)c(OC)cc1NC(=O)CCC(=O)Nc1ccc2ncccc2c1 | i | ? | i | 20.6µM* | 14.6µM*
O=C(Nc1ccc(N2CCN(C(=O)c3ccccc3)CC2)cc1)c1ccc2c(c1)OCCO2 | . | 4.1% | . | ? | 14.6µM*
COc1ccc(NC(=O)c2cc(-c3ccccn3)nc3ccccc23)c(OC)c1 | i | 1.4% | i | 11.8% | 8.2µM*
CCOc1ccccc1Oc1coc2cc(OCC(=O)O)ccc2c1=O | ? | 2.0% | i | -9.1% | 1.0%
CCCNC(=S)Nc1ccc(Oc2ccccc2)cc1 | ? | ? | 18.4µM* | 21.8% | 2.8%
CCc1cccc2c(C(=O)CN3C(=O)NC4(CCc5ccccc54)C3=O)c[nH]c12 (stereo not given) | ? | ? | ? | 14.6µM* | 7.7%
Cc1cccc(NC(=O)/C(C#N)=C/c2ccc(Cl)cc2)n1 | i | 1.7% | i | 22.6% | 5.0%
Cc1cccc(NC(=O)c2cc(-c3cccnc3)nc3c(C)cccc23)n1 | i | 2.2% | ? | 16.4µM* | -6.3%
O=C(NCC(c1cccs1)N1CCOCC1)C1CCN(S(=O)(=O)c2cc(Cl)ccc2Cl)CC1 (stereo not given) | i | -1.6% | 9.2µM* | 7.6% | .
Cc1sc(-c2ccccn2)nc1OC(=O)c1cccc(Cl)c1Cl | i | -4.0% | i | -0.7% | 6.2%
Cc1ccc(S(=O)(=O)N2[C@H](c3ccc(Cl)cc3)CC(=O)[C@@H]3CN(S(=O)(=O)c4ccccc4C)[C@H](c4ccc(Cl)cc4)C[C@@H]32)cc1 | i | . | i | . | .
CCOC(=O)c1c(NC(=O)c2cccc(N3C(=O)CCC3=O)c2)sc(C)c1C | i | -4.5% | 10.3µM* | 13.7% | ?
CC(=O)n1cc(N(C(=O)CCl)c2ccc([N+](=O)[O-])cc2)c2ccccc21 | ? | 16.4µM* | ? | ? | 23.1µM*
Cc1cc(C)nc(N2CCC(C(=O)NCc3cccs3)CC2)n1 | i | -1.4% | 13µM* | -2.5% | -0.7%
CC1CCCCN1CCNC(=O)c1cc2c(-c3ccccc3F)nn(C)c2s1 (stereo not given) | i | 3.5% | i | ? | 3.2%
Cn1c(SCC(=O)N(Cc2ccccc2)C(C)(C)C)nc2ccccc21 | i | ? | 20.6µM* | ? | -20.0%
CC1CC(=O)NN=C1c1ccc(NCCO)c([N+](=O)[O-])c1 (stereo not given) | i | -1.7% | 0.13µM* | -0.7% | 15.8%

Bioassay records (PubChem)
